Each structure is given as a SMILES string. The source made the active and inactive calls. How the source made its calls: active means hit-call score of the fitted dose curve at least 0.9, where 1 is the maximum; inactive means score below 0.9.

AC50 data for one compound are collected here from PubChem BioAssay AID2284186 (EPA ToxCast).

In the experiment the target is Glucocorticoid receptor (Homo sapiens) (UniProt P04150). The experiment can be described thus: ERF_FR_NR_hGR: Eurofins (ERF) Nuclear Receptor (NR) Radioligand Binding LeadHunter Assay for human Glucocorticoid Receptor (GR) Agonism, conducted at France lab site. Here is the method: ERF_FR_NR_hGR is a biochemical, single-readout assay that uses extracted gene-proteins in a cell-free assay. Measurements were taken 6 hour after chemical dosing in a 96-well plate. See GR Human Glucocorticoid NHR Binding (Agonist Radioligand) Assay, Cerep.ERF_FR_NR_hGR is an assay component calculated from the ERF_FR_NR_hGR assay. It is designed to measure radioligand binding using a type of binding reporter as detected by scintillation counting with radiometry technology.Data from the assay component ERF_FR_NR_hGR was analyzed at the assay endpoint, ERF_FR_NR_hGR, in the positive analysis fitting direction relative to DMSO as the negative control and baseline of activity. Using a type of binding reporter, gain-of-signal activity can be used to understand changes in binding as they relate to gene NR3C1. To generalize the intended target to other relatable targets, this assay endpoint is annotated to the nuclear receptor intended target family, where the subfamily is steroidal.
Glucocorticoid receptor (Homo sapiens), sequence (P04150 whole entry, looked up): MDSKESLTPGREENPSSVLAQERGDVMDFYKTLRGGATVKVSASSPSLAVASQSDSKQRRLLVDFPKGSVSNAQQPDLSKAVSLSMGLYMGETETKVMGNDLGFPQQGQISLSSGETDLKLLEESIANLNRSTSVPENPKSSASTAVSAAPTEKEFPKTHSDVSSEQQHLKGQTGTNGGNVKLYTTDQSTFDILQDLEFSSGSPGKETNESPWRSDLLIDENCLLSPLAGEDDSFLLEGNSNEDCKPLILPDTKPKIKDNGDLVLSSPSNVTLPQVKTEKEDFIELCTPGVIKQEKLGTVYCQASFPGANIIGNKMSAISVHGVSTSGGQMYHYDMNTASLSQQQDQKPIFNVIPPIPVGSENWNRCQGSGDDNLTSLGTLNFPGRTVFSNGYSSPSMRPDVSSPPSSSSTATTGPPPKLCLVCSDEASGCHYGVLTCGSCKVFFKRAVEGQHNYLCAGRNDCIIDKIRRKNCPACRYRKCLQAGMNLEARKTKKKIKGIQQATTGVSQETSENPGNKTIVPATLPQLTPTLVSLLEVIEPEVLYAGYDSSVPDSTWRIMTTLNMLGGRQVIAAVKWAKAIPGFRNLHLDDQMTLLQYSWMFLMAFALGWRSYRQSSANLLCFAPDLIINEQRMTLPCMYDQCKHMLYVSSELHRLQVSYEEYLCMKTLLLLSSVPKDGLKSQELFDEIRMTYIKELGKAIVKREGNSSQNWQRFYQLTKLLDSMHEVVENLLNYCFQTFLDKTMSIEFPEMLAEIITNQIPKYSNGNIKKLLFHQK
Human cells are incubated for 24 hours at 4C with [3H]dexamethasone ([…]) ligand and Dexamethazone as control inhibitor. Test Sample Requirements: Minimum for 1) Screen: 60 ul of 10 mM stock -OR- 1 mg (pre-weighed) for 10 uM final testing. 2) Dose Response: 90 ul of 10 mM stock -OR- 1 mg (pre-weighed) for a top concentration at 10 uM.
The term AC50 denotes the midpoint of the concentration-response curve, whichever way the signal moves. Consider `O=C(/C=C/c1ccc(O)cc1)CC(=O)/C=C/c1ccc(O)cc1`, for which the AC50 was 969 nM (active).
